Test results as given in PubChem BioAssay (NCATS).
Results filed as inconclusive are left out. The source made the active and inactive calls. Calls come from the whole dose curve; as a rule, active = well fitted inhibition curve with a large enough effect; inconclusive = small, poorly fitted or top-dose-only effect; inactive = flat fitted curve, though single readings scatter.

System: KB-3-1
Test: Cytotoxic Profiling of Annotated Libraries Using Quantitative High-Throughput Screening (AID 1296008); note: nearly all actives have a fitted effect of over 60% in size
Details: Five cell lines viability, CellTiter-Glo ATP luminescence, 48-72 h; max response: stronger effect = lower value
How it was run: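 Cells exposed to compounds for 48 or 72 hr at 37 degrees Celsius. Viability read as ATP-coupled luminescence with CellTiter-Glo after 10 min at room temperature.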
% is set by controls: 0 for no effect and ±100 for the full control effect; potency is the fitted concentration of half-maximal effect.

Row | Structure (SMILES) | outcome | max response | Potency
1 | C/C1=C\CCC(C)CCO[C@@H]2O[C@H](CO[C@@H]3OC[C@H](O)[C@H](O)[C@H]3OC1=O)[C@@H](O)[C@H](O)[C@H]2O (some centres undefined) | inactive | – | –
2 | C[C@H]1CC(=O)Nc2cccc(-c3cnn(C(C)(C)C)c3)c2N1 | – | -8.91% (inactive) | –
3 | Cc1cccc(Oc2cnc(=O)[nH]c2)c1 | – | 3.8% (inactive) | –
4 | CC(=O)N[C@H]1[C@H](O[C@H]2CC[C@@]3(C)C(CC[C@]4(C)C3CC=C3[C@@H]5CC(C)(C)CC[C@]5(C(=O)OC5OCC(O)C(O)C5O)CC[C@]34C)C2(C)C)O[C@H](COC2OC(C)C(O)C(OC3OC(C)C(O)C(O)C3O)C2O)[C@@H](O)[C@@H]1O (some centres undefined) | inactive | – | –
5 | COc1ccc(-c2c(-c3cc(C(=O)O)ccn3)ncn2C)cc1 | – | 4.75% (inactive) | –
6 | COc1cc2oc(-c3ccc(O)cc3O)cc2c(OC)c1CC=C(C)C | – | -1.08% (inactive) | –
7 | CC(C)[C@@H]1C(=O)N(S(C)(=O)=O)[C@@H]2CCN(C(=O)/C=C/CN3CCCCC3)[C@H]21 | – | 5.42% (inactive) | –
8 | O=C(Nc1c(-c2cccs2)nc2ccccn12)c1ccc(Cl)cc1 | inactive | – | –
9 | C[C@@H]1O[C@@H](O[C@@H]2[C@@H](O)[C@H](O[C@H]3[C@H](O[C@H]4CC[C@@]5(C)C(CC[C@]6(C)C5CC=C5[C@@H]7CC(C)(C)CC[C@]7(C(=O)O[C@@H]7O[C@H](CO)[C@@H](O)[C@H](O)[C@H]7O[C@@H]7O[C@@H](C)[C@H](O[C@@H]8O[C@@H](C)[C@H](O)[C@@H](O)[C@H]8O)[C@@H](O)[C@H]7O)CC[C@]56C)[C@@]4(C)CO)O[C@H](C(=O)O)[C@@H](O)[C@@H]3O)O[C@H](CO)[C@H]2O)[C@H](O)[C@H](O)[C@H]1O (some centres undefined) | – | 5.11% (inactive) | –
10 | CC[C@H]1OC(=O)[C@](C)(F)C(=O)[C@H](C)[C@@H](O[C@@H]2O[C@H](C)C[C@H](N(C)C)[C@H]2O)[C@](C)(OC)C[C@@H](C)C(=O)[C@@H](C)[C@H]2N(CCCCn3cc(-c4cccc(N)c4)nn3)C(=O)O[C@]12C | – | -12.6% (inactive) | –
11 | CC1(C)CC2C(O)c3cocc3CC(C)(O)C2C1 (centres undefined) | – | 5.78% (inactive) | –
12 | CC1OC(OC2C(CO)OC(OCC3OC(OC(=O)C45CCC(C)(C)CC4C4=CCC6C7(C)CCC(OC8OC(CO)C(O)C(OC9OC(CO)C(O)C(O)C9O)C8O)C(C)(C)C7CCC6(C)C4(C)CC5)C(O)C(O)C3O)C(O)C2O)C(O)C(O)C1OC1OC(CO)C(O)C(O)C1O (centres undefined) | – | -0.0406% (inactive) | –
13 | COCCOc1cnc2ccn([C@H](C)c3nnc4c(F)cc(-c5cnn(C)c5)cn34)c(=O)c2c1 | – | 1.49% (inactive) | –
14 | CCOc1cc2ncc(C#N)c(Nc3ccc(F)c(Cl)c3)c2cc1NC(=O)/C=C/CN(C)C | – | – | 5.8 µM (active)
